Laboratory results taken from PubChem BioAssay (NCATS).
Inconclusive results are not listed. Values without a mark were called inactive. Calls of active or inactive are those of the source. Unless noted, calls come from the whole dose curve.

test system: not listed separately; experiment: qHTS for Inhibitors of Plasmodium falciparum (CP250) proliferation (AID 504320; active = well fitted inhibition curve with a large enough effect;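 note: plate controls were DMSO vehicle for no effect and 0.29 µM artemisinin control for full effect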); conditions: P. falciparum CP250 in erythrocytes, SYBR Green DNA, 72 h; series mostly up to 6.7 µM; activity change, negative = inhibition: at the top concentration
Summary of the method: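 Erythrocytes infected with P. falciparum line (0.3% parasitemia, 2.5% hematocrit final) incubated with compounds 72 h at 37 °C, 5% CO2; SYBR Green lysis buffer added, fluorescence read next day. Normalized to 0.29 uM artemisinin and DMSO.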

SMILES	Potency	activity change, negative = inhibition [%]
CCCCc1cc2c(cn1)=C(OC(=O)c1ccco1)C(C)(OC(=O)CC)C(=O)C=2 (stereo unspecified)	inactive	
CCOC(=O)C1(C(=O)OCC)CC2=C(C=CC3=C(C=C2)CC(C(=O)OCC)(C(=O)OCC)C3)C1		-3
C=CCC12C=C(OC)C(=O)C(C1=O)C1c3ccccc3CC12 (stereo unspecified)		-7.54
CC(C)(C(O)c1ccc([N+](=O)[O-])cc1)[N+](=O)[O-] (stereo unspecified)		4.58
COC(=O)N[C@H](C(C(=O)OC)=C(C)NCc1ccccc1)c1ccccc1		-10.8
COc1cc(C(CC2=C(c3ccccc3)Cc3ccccc32)NC(=O)C(F)(F)F)cc(OC)c1OC (stereo unspecified)		-0.164
CC(C)=CCCC(C)=CCN1C(=O)[C@@]2(C[C@@H](C)C[C@@H](C)O2)c2ccccc21		-3.45
CCCCCCCC1=Cc2ccc(F)cc2C(C(C(=O)OC)C(=O)OC)N1C(=O)OC (stereo unspecified)		-19.4
C=CCCCC=C(C)[C@H](OCc1ccc(OC)cc1)[C@H](CCC=C(C)C(N)=O)OC		-11.7
COc1cccc(C(CC2=CCCCC2)NC(=O)C(F)(F)F)c1 (stereo unspecified)		-2.47
COC1=C[C@H](C(=O)N2CCCC2)[C@H](C)[C@@H](c2ccccc2)CC1=O		-2.16
CCCCCCCC1=Cc2ccccc2C(CC(=O)c2ccccc2)N1C(=O)OC (stereo unspecified)		-23.2

target: Atrial natriuretic peptide receptor 1 (Homo sapiens) (UniProt P16066); experiment: Natriuretic polypeptide receptor (hNpr1) antagonism - Pilot CMLD screen (AID 1347052); conditions: HEK293 hNpr1 GloSensor cGMP luminescence, ANP-stimulated; series mostly up to 9.22 µM; activity change, negative = inhibition: at the top concentration;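 note: cGMP level read as GloSensor luciferase luminescence after agonist stimulation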; note: potency is the fitted concentration of half-maximal effect;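 for activity change, negative = inhibition: HEK293 cells with hNpr1 stimulated by hNppA peptide at 0.1 nM; % is set by controls: 0 for no effect and ±100 for the full control effect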
Sequence (P16066 whole entry, looked up): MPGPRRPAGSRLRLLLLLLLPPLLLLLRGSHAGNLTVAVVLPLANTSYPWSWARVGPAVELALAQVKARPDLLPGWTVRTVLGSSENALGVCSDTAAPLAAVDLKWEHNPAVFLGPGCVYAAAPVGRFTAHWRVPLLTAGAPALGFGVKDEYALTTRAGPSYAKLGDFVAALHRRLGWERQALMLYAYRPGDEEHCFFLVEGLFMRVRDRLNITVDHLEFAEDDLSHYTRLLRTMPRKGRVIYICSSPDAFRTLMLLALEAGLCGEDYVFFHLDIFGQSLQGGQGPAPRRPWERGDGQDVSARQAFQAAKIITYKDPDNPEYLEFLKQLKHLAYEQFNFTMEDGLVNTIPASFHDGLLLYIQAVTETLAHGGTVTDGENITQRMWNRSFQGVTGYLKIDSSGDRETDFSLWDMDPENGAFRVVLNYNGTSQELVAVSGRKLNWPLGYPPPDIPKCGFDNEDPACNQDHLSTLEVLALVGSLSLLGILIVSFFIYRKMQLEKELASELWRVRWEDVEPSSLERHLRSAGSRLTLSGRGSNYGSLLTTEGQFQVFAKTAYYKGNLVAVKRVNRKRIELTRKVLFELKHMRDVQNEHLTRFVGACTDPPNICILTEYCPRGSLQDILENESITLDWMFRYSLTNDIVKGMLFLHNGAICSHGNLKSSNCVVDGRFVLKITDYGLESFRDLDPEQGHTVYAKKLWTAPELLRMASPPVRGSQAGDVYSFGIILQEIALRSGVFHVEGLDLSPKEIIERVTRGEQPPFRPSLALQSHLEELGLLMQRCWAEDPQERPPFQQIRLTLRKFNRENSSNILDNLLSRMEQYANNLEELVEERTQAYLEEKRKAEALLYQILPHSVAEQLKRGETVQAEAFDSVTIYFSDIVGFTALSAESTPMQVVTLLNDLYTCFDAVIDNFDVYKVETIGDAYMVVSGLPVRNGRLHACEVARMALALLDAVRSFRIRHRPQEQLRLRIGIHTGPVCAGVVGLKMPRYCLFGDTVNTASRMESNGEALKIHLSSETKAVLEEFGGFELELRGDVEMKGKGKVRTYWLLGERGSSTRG

SMILES	activity change, negative = inhibition [%]	Potency
CCN(CCNC(=O)[C@H]1C=C(OC)C(=O)C[C@H](c2ccccc2)[C@@H]1C)C(C)=O	11.4	
CCCCCCCC1Cc2ccccc2C(C(C(=O)OC)C(=O)OC)N1C(=O)OC (stereo unspecified)		inactive
C=C(C)CCCN1C=C(C(=O)OCC)C(c2ccccc2)NC1=O (stereo unspecified)	-1.31	
C[C@@H]1C=CCCO[C@]12C(=O)N(Cc1ccccc1C(F)(F)F)c1cccc(Br)c12	-0.668	
COCC=CC1=CC2=CC(=O)C(C)(OC(=O)c3cnc4ccccc4n3)C(=O)C2=CN1CC(C)C (stereo unspecified)	1.47	
C=CCN1c2ccccc2[C@]23CCC(=O)N(CCc4ccccn4)C2=NC(C(=O)OC)=C(C(=O)OC)[C@H]13	-16.6	
CC(C)OC(=O)[C@@H]1CC[C@H](C)[C@@H](CCC[C@@H]2CC=C[C@H](CC#N)O2)O1	2.3	
CC(C)=CCCC(C)=CCN1C(=O)[C@]2(OCCC=C[C@H]2C)c2ccccc21	10.4	
COC(=O)C1=C(C)N(Cc2ccccc2)C(=NCc2ccccc2)NC1c1ccccc1 (stereo unspecified)	-3.47	
COc1ccc2c(c1)[C@@H](NC(=O)C(F)(F)F)C1CCCCC21c1ccccc1 (stereo partly specified)	0.414	
COC(=O)CC=C1c2ccccc2C[C@H](OC)[C@@H]1C	-0.563	
CC(Nc1oc(-c2ccccc2)nc1-c1ccccc1)c1ccccc1 (stereo unspecified)	-0.127	
CCOC(=O)CN1C(=O)NC(c2ccc(Br)cc2)C(C(C)=O)=C1C (stereo unspecified)	-5.02	
Cc1cc(C)c(-c2cc([C@H](C)ON=C[C@@H](C)[C@H](OCc3ccccc3)C(C)C)on2)c(C)c1	9.94	
COCOc1c2c(c(OCOC)c3c(OCOC)cccc13)C(=NNS(=O)(=O)c1ccc(C)cc1)C1=C2CCCC1	0.527	
CCCCCCCC1=Cc2ccccc2C(C(C(=O)OC)C(=O)OC)N1C(=O)OC (stereo unspecified)	-4.8	
COC(=O)N[C@@H](c1ccccc1)C(C(=O)OC)C(=O)OC	-2.09	
C=C(C)C(O)C=Cc1ccccc1OC (stereo unspecified)	1.19	
C#CC[C@@]1(C(=O)OC)C=C[C@@H](C)[C@H](c2ccccc2Br)N1C(=O)C(F)(F)F	0.0057	
Cc1ccccc1Nc1oc(-c2ccccc2)nc1C=Cc1ccccc1	5.59	
C=C(Nc1ccc(OC)cc1)C(=O)OC	2.61	
C#CCN1C(=O)CC[C@@]23C1=NC(C(=O)OC)=C(C(=O)OC)[C@@H]2N(CC=C(C)C)c1ccccc13		inactive
COc1ccc2c(c1)[C@@]1(OCCC=C[C@@H]1C)C(=O)N2Cc1ccc(F)cc1	1	
CCC=C1C(=O)[C@]2(C(=O)c3ccccc3)C[C@H]3CCC(CCC)(C2=O)[C@@]13OC	-8.75	
CCCCCCCc1cc2ccccc2c2c(C(=O)OC)c(C)c(C(=O)OC)n12		944 nM (active)
CC12C=C(C=Cc3ccc(C(F)(F)F)cc3)C(C)(C1)C(c1ccc(C(F)(F)F)cc1)CC2=O (stereo unspecified)	1.14	
C=CC[C@@H]1C=C[C@H](ON=C2c3cc(OC)ccc3O[C@H](c3cccc(OC)c3)[C@@H]2O)[C@H](CO)O1	0.485	
CCCCc1cc2c(cn1)=C(OC(=O)c1ccco1)C(C)(OC(=O)CC)C(=O)C=2 (stereo unspecified)	-6.77	
CCOC(=O)C1(C(=O)OCC)CC2=C(C=CC3=C(C=C2)CC(C(=O)OCC)(C(=O)OCC)C3)C1	1.15	
